Rpn11 block: blocks the human proteasome subunit Rpn11; human 26S proteasome, Ub4-pepOG fluorescence polarization; 20S core pre-blocked with epoxomicin; inhibition, % at 20 µM; 360,000 compounds, 0.59% hits; AID 588493;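 active = inhibition at 20 µM, scaled to each plate's controls, above about 33%, limit read from the data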
IDE act: IDE (human) activation, cell-based; 340,000 compounds, 0.073% hits; P14735; activation, % at 5.96 µM; HEK cells, FAbeta-B cleavage, fluorescence polarization; 0% vehicle, 100% cell-free pure enzyme wells;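 active = activation above the mean of all tested compounds plus 3 SD, set per screening campaign, cut at about 17% in these data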
TPT1 inh: blocks Candida albicans tRNA 2'-phosphotransferase; AID 1962; recombinant caTPT1, FP RNA substrate dephosphorylation; inhibition, % at 5 µM; 300,000 compounds, 0.81% hits;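 active = inhibition above the mean of all tested compounds plus 3 SD, set per screening campaign, cut at about 24% in these data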;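 note: plate controls were DMSO alone for no effect and ferristatin control at 100 nM for full effect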
IDE cell inh: cellular human IDE inhibition | 320,000 compounds, 0.41% hits | inhibition, % at 5.59 µM | P14735 | HEK cells, FAbetaB cleavage, fluorescence polarization;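 active = percent inhibition above the average of all tested compounds plus 3 SD, set per screening campaign, cut at about 16% in these data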;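 note: IDE supplied by intact live HEK cells; FP after avidin binding of uncleaved biotin substrate so inhibition keeps polarization high; 0% = DMSO wells and 100% = 60 µM reference IDE inhibitor Ii1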
Calb FLC: C. albicans growth modulation with fluconazole. growth inhibition, % (no concentration beside the values). 300,000 compounds, 0.57% hits. C. albicans CaCi-2 (fluconazole-resistant clinical isolate) + fluconazole, Alamar Blue growth, 48 h;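 active = growth inhibition above about 58% in most replicates, limit read from the data, passing the limit was not always enough; inconclusive = exactly half the replicates above a set limit; inactive = most replicates below a set limit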;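 note: all wells also contain fluconazole at 8 µg/ml as a sub-toxic cotreatment; 0% = median of DMSO wells and 100% = median of geldanamycin control wells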
Rin1-Abl PPI inh: inhibitors of human Rin1-Abl protein interaction; P00519+Q13671; TR-FRET Rin1/Abl binding, biochemical; inhibition, % at 7.35 µM; 360,000 compounds, 0.4% hits; in the data active = inhibition above about 5%, passing the limit was not always enough
TPT1 inh confirm: confirmation of Candida albicans TPT1 inhibitors | recombinant caTPT1, fluorescence polarization, RNase T1 coupled | AID 2149 | 2,400 compounds, 74% hits | inhibition, % at 5 µM | shares compounds with TPT1 inh;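 active = inhibition above the primary screen limit, the mean inhibition of all tested compounds plus 3 SD, cut at about 25% in these data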
RNase T1 inh: counter-screen for TPT1 inhibitors: inhibitors of Aspergillus oryzae RNase T1; RNase T1 cleavage, fluorescence polarization, 1536-well; 2,400 compounds, 83% hits; shares compounds with TPT1 inh; inhibition, % at 5 µM;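 active = inhibition above the solvent-only control well mean plus 3 SD, limit set per screening run, cut at about 23% in these data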;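 note: plate controls were DMSO wells with enzyme for no effect and wells without RNase T1 for full effect; inhibitors block cleavage so intact labeled substrate keeps polarization high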
IDE cell inh cf: confirmation of human insulin-degrading enzyme inhibitors in cells; shares compounds with IDE cell inh; HEK cells, FAbetaB cleavage, fluorescence polarization; inhibition, % at 5.59 µM; 1,200 compounds, 51% hits; AID 435028;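 active = mean inhibition across triplicate wells above the cutoff set by the earlier primary insulin-degrading enzyme screen, cut at about 16% in these data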;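 note: 0% = DMSO wells and 100% = 60 µM reference IDE inhibitor Ii1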
HEK cytotox: counter-screen for IDE inhibitors: cytotoxicity in HEK cells; shares compounds with IDE cell inh; HEK293 cytotoxicity, ATP luminescence; inhibition, % at 5.59 µM; 1,200 compounds, 28% hits; AID 449730; in the data active = inhibition above about 22%;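 note: 0% = vehicle wells and 100% = reference cytotoxic drug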
Rpn11 inh conf: Rpn11 inhibition confirmation, single concentration; shares compounds with Rpn11 block; purified human 26S proteasome, Ub4-pepOG fluorescence polarization; proteasome pretreated with epoxomicin; inhibition, % at 20 µM; 1,900 compounds, 29% hits; AID 602318
MMP-2 inh: counter-screen for RPN11 inhibitors: inhibition of human MMP-2. inhibition, % at 20 µM. recombinant MMP-2, FRET peptide cleavage fluorescence. 1,900 compounds, 4% hits. shares compounds with Rpn11 block;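 note: human MMP-2 activated beforehand with APMA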
Thrombin inh: blocks bovine thrombin, flagging nonselective RPN11 hits; shares compounds with Rpn11 block; bovine thrombin cleavage of Ub4-pepOG, fluorescence polarization; inhibition, % at 20 µM; 1,900 compounds, 13% hits; AID 602333;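 active = mean inhibition at least 40% at 20 µM, or signal 3 deviations below plate average, so some actives read negative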;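 note: plate controls were thrombin with DMSO for no effect and buffer wells lacking thrombin for full effect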
Target sequence (P00735 whole entry, looked up): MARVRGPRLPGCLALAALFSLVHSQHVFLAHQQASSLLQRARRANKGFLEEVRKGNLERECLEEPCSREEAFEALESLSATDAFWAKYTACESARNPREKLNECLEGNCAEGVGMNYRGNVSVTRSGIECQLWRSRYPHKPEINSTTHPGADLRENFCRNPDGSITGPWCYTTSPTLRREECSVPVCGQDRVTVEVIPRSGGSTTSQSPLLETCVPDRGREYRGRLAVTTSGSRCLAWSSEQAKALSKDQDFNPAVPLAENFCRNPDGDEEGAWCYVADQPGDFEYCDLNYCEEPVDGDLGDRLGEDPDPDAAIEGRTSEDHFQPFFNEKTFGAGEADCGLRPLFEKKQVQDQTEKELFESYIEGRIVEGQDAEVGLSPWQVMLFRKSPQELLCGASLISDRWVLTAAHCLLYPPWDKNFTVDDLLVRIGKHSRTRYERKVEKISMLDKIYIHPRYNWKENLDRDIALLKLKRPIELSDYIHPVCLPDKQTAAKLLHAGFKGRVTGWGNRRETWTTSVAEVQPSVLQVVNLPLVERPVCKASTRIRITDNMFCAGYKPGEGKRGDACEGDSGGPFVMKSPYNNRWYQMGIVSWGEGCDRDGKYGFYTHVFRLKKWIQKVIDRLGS
* marks the source's active call; other numbers are inactive results; u = inconclusive; x = no result shown; + = active, no number. Rows were chosen to be rich in hits. Some 2.3% of all compounds tested hit in one or more screens of this group. Cut-off read from the data, not from the text of the source, unless noted: active = inhibition above about 40%; inactive = the rest.

SMILES	Rpn11 block	IDE act	TPT1 inh	IDE cell inh	Calb FLC	Rin1-Abl PPI inh	TPT1 inh confirm	RNase T1 inh	Rpn11 inh conf	MMP-2 inh	Thrombin inh	others
Cc1ccc(C(=O)N/N=C/c2c(O)ccc3ccccc23)cn1	122*	-68	84*	64*	89*	0	93*	96*	23	-43	3	IDE cell inh cf=105*;HEK cytotox=96*
COc1cc2ccccc2cc1C(=O)Nc1sc2c(c1C(N)=O)CCN(C(C)C)C2	45*	-1	82*	10	-2	-3	54*	62*	69*	-53	46*
O=c1/c(=C\c2ccc(O)cc2)sc2n1C(c1ccccc1)C(c1ccccc1)=NN=2 (stereo not drawn)	81*	-49	62*	19*	-3	-3	65*	76*	95*	11	86*	IDE cell inh cf=141*;HEK cytotox=12
O=C1/C(=C/c2ccco2)CCc2ccccc21	7	-1	6	2	-6	-1	x	x	x	x	x
CCCCNC(=O)c1ccc2c(OCC)n(CCCC)nc2c1	-3	0	-1	9	-5	5	x	x	x	x	x
Cc1c(N=C2Nc3cccc4cccc2c34)c(=O)n(-c2ccccc2)n1C	x	-3	88*	-2	0	0	109*	114*	-10	-38	+
O=C(NNC(=O)c1cccnc1)NC1CCCCC1	-9	5	-2	3	-13	1	x	x	x	x	x
COc1ccc(Cl)cc1NC(=O)CN(C)C(=O)CN1C(=O)NC2(CCCC2)C1=O	-4	3	-4	3	26	3	x	x	x	x	x
CCC1=NN2C(=N)/C(=C\c3ccc(SCc4ccco4)o3)C(=O)N=C2S1	80*	-20	48*	22*	38	-1	29*	43*	20	10	14	IDE cell inh cf=10;HEK cytotox=3
N#CC1=C(N)Oc2c(ccc3cccnc23)C1c1ccccc1 (stereo not drawn)	6	5	-1	-4	4	1	x	x	x	x	x
COc1cc(/C=C2/C(=N)N3C(=NC2=O)SN=C3S(C)(=O)=O)ccc1OC(=O)c1ccco1	69*	-13	25*	6	32	0	32*	36*	67*	13	39
COc1cc(/C=C2/C(=O)NN(c3ccccc3)C2=O)cc(Br)c1O	48*	2	54*	1	-17	2	84*	103*	55*	13	52*
OC[C@@H]1CN(Cc2ccccc2)C[C@H](n2cnc3c(N4CCOCC4)ncnc32)O1	0	x	x	x	x	-2	x	x	x	x	x
Cc1cccc(NC(=O)CNC(=O)CCc2nc3sc4c(c3c(=O)[nH]2)CCCC4)c1C	122*	0	32*	5	10	1	43*	53*	178*	4	85*
O=C1C(Nc2ccccc2)=CC(c2ccc(O)cc2)N1c1ccccc1 (stereo not drawn)	-11	5	2	4	-1	-2	x	x	x	x	x
C#CCOCCOCCOCCNc1nc(N2CCN(C(=O)CCCCCCCCCCNC(=O)[C@H](CCCN=C(N)N)n3cc(C[C@@H](C)CC)nn3)CC2)nc(N2CCN(C(=O)CCCCCCCCCCNC(=O)[C@@H]([C@H](C)CC)n3cc(CCCCCN)nn3)CC2)n1	x	x	-5	6	x	x	x	x	x	x	x
COc1ccc2[nH]cc(/C=C/c3cc[n+](C)cc3)c2c1	116*	-10	71*	13	2	-34	83*	90*	114*	-66	114*
c1ccc(NC2=Nc3cccc4cccc2c34)cc1	27	4	14	0	24	-2	x	x	x	x	x
CC(=Nc1ccc(C)cc1C)c1sc2ccccc2c1O	38*	-10	55*	6	-15	-2	79*	94*	25	10	2
COc1ccc(NC(=O)/C(=C\c2ccccc2)NC(=O)c2ccco2)cc1	2	3	-2	-3	2	-1	x	x	x	x	x
CC1=NN(c2ccccc2)C(=O)/C1=C\c1cn(-c2ccccc2)nc1C	8	-5	1	0	4	-1	x	x	x	x	x
COc1ccc(C2CC(c3ccccc3)=NN2c2ccc(N)cc2)cc1 (stereo not drawn)	48*	7	29*	0	17	-1	38*	51*	37	36	16
CC(C)CC1NC(=O)C(CC(C)C)N(CO)C1=O (stereo not drawn)	4	4	x	x	x	2	x	x	x	x	x
COc1ccccc1/C=C/C=C1N=C(/C=C/c2ccc(Cl)cc2)OC/1=O	60*	1	40*	6	-2	2	124*	124*	11	-52	4
N#Cc1ccccc1Cn1c(=O)n(Cc2ccc(C(=O)NCc3ccco3)cc2)c(=O)c2ccccc21	5	-4	0	1	7	-2	x	x	x	x	x
SMILES	Rpn11 block	IDE act	TPT1 inh	IDE cell inh	Calb FLC	Rin1-Abl PPI inh	TPT1 inh confirm	RNase T1 inh	Rpn11 inh conf	MMP-2 inh	Thrombin inh	others
CN(Cc1cnccn1)C(=O)CC1C(=O)NCCN1Cc1ccc(F)cc1Cl (stereo not drawn)	-6	6	1	-6	7	-1	x	x	x	x	x
COc1ccc(C)cc1Nc1nc(-c2c[nH]c3ccccc23)cs1	42*	-1	31*	11	10	0	26*	36*	8	28	1
N#C/C(=C\c1ccc(-c2ccccc2)cc1)c1nc(-c2ccco2)cs1	56*	-4	61*	7	2	-5	21	28*	-2	-14	-5
CC(C)Oc1ccc2ccccc2c1CNC[C@H]1O[C@@H](n2ccc(N)nc2=O)[C@H](O)[C@@H]1O	-11	x	x	x	x	-2	x	x	x	x	x
Cc1cc(C)cc(CC(=O)N2CCC2(C)C(=O)NS(=O)(=O)c2ccccc2Cl)c1 (stereo not drawn)	0	x	x	x	x	-2	x	x	x	x	x
C=CCC(C=C)[N+]1(CC(=O)OC)CCCCC1 (stereo not drawn)	5	x	-2	3	-4	3	x	x	x	x	x
CCC(=O)NC(=S)NNC(=O)c1ccc(OC)cc1	4	0	-2	-3	-6	-1	x	x	x	x	x
Cc1[nH]c2ccccc2c1/C=C/C(=O)c1ccncc1	47*	3	76*	11	-2	-2	77*	87*	42*	-61	37
